The campaign covered roughly 69,000 compounds. About 8,600 (12%) showed an effect of 50% or more. The list comes from a sample in which strong results are over-represented; it also holds similar structures and randomly drawn compounds.

The test has as its system Plasmodium berghei. As to the kind of experiment: Screen against P. berghei liver stage (PbLuc), transformed with Luciferase, at 10uM. The test is classed as functional, HepG2. Conditions: tested at 10 uM.
Take `Cc1cc(NC(=O)CN2CCn3c(nnc3C3CC3)C2)on1`: the INHIBITION is recorded as 25.3%.
Turning to `CC(C)N1CCc2ncn(C)c2C1C(=O)N1CCOCC1` (centres undefined), the INHIBITION is reported as 29%.
As for `CCN(CC)Cc1cn2c(n1)CN(C(=O)c1cc(C)on1)CC2`, the INHIBITION worked out at 38.1%.
For the compound `COc1cccc(-c2noc(CN3CCOCC3C)n2)c1` (centres undefined), the INHIBITION is on record as -7.35%.
Regarding `CCSC1=Nc2c(cnn2-c2ccc(Cl)cc2)C2=NCCCN12`, the INHIBITION worked out at -37.1%.
Take `CCSc1ncc(-c2cc(C3CC3)nc(N)c2C#N)cn1`: the INHIBITION was found to be 52.8%.
Next, `O=C(Nc1cccc(F)c1)C1=NOC2(CCNCC2)C1`: -2.41%; `CN(C)CCN1CCC2[C@@H]1CCN2Cc1ccc2c(c1)OCO2` (some centres undefined): -9.74%; `O=C(NCCOc1ncc(Cl)cc1Cl)c1ccoc1`: 24.6%.
Next, `COCCO[C@@H]1CCN(C(=O)c2ccnnc2)[C@H]1Cc1cnn(C)c1`: 53.4%; `O=C(C1CCC2(CCN(CC3CCOCC3)CC2)O1)N1CCCCO1` (centres undefined): 38.3%.
In the case of `COc1ccc(C[C@H]2CN(c3nnc(C)s3)CC[C@@H]2OC)cc1`, the INHIBITION was -3.83%.
For the compound `O=C(c1cscn1)N1C[C@H]2CCCC(OCc3cccnc3)[C@H]2C1` (some centres undefined), the INHIBITION is 4.2%.
Regarding `COCCC1(CO)CCCN(C(=O)c2cccnc2O)C1` (centres undefined), the INHIBITION was 56.3%.
As to `NC(=O)CSCCC(=O)NCC1CC1`, the INHIBITION amounted to -0.71%.
With `Cc1nc(CN2CCCN(C(=O)CCc3ccco3)CC2)cs1`, the INHIBITION is listed as 12.7%.
Turning to `O=C(C1CCN(c2snc3ccccc23)CC1)N1CCCCCC1`, the INHIBITION is given as 36.2%.
Take `O=C1[C@H]2CN(Cc3ccccc3)C[C@H]2CN1CCN1CCCC1`: the INHIBITION is listed as -55.3%.
Turning to `Cn1cc(N2C(=O)C[C@@H]3[C@@H]2CCN3C(=O)c2ccco2)cn1`, the INHIBITION is listed as 12.2%.
With `CN(C)C(=O)[C@H]1C[C@@H]2CCN(Cc3ccoc3)C[C@@H]2O1`, the INHIBITION is listed as 34%.
Turning to `Cc1nc(N2CCOCC2)nc2c1CCN(C(=O)C1(C#N)CC1)CC2`, the INHIBITION stood at 30.3%.
For `CC(NC(=O)Nc1cccnc1N1CCCC1)c1ccn(C)c1` (centres undefined), the INHIBITION amounted to 62.6%.
With `Cc1ccc(CNCC2CCCn3ccnc32)s1` (centres undefined), the INHIBITION is given as 43.7%.
Take `CC(C)(C)n1ncc2c1CCCC2NCc1ccsc1` (centres undefined): the INHIBITION was 50.1%.
Turning to `C=C(C)CN1CCN(Cc2cnc(OC)nc2)CC1`, the INHIBITION is recorded as 25.6%.
With `COc1ccc(CN(C(=O)C2CCCO2)c2ccncc2)cc1` (centres undefined), the INHIBITION is listed as 27.5%.
Regarding `COCCN1CCCC(C)(c2cc(O)[nH]n2)C1` (centres undefined), the INHIBITION is given as -3.02%.
For the compound `Cc1nc(COCc2cnc3n2CCN(C)C3C)cs1` (centres undefined), the INHIBITION came to 52.3%.
On to `COc1ccccc1OC(C)CNC(=O)c1cnc[nH]1` (centres undefined), for which the INHIBITION came to -15.5%.
Consider `O=C1CC[C@H]2[C@H](CCN2c2ncccn2)N1c1ccccc1`, for which the INHIBITION is 55.4%.
Next, `Cc1ccc(C)c(C(O)CN(C)Cc2nnc3ccccn23)c1` (centres undefined): 23.3%; `CCCn1ccnc1CN1CCCC(CC)(CO)C1` (centres undefined): 0.348%; `COc1ccc(CN2C[C@H](N3CCCC3=O)[C@@H]3OCCC[C@@H]32)cc1`: 48.2%.
Take `O=C(C1CCC1)N1CCCC(c2ccnc(Nc3cnccn3)n2)C1` (centres undefined): the INHIBITION is listed as -14.1%.
Regarding `CC(=O)N1CCN(Cc2ccsc2)CC2(CC(=O)N(C)C2)C1` (centres undefined), the INHIBITION is 16.1%.
Regarding `O=C(c1ccnc(-n2cnnc2)c1)N1CCCC2(CCNC2)C1` (centres undefined), the INHIBITION was 56.5%.
In the case of `Cc1ncc2c(n1)CN(Cc1nc(Cc3ccccc3)no1)CC2`, the INHIBITION is recorded as 41.2%.
`CN(C)CCN1C(=O)CCC12CCCN(C(=O)N(C)C)CC2` (centres undefined): the INHIBITION is on record as 9.97%.
For the compound `CCN1C[C@H]2C3(CCN(C(C)=O)CC3)CC[C@@]2(C(=O)N(C)C)C1`, the INHIBITION is on record as 36.7%.
As for `CN(C)c1cnn(Cc2nc3ccccc3n2C)c(=O)c1`, the INHIBITION was found to be 29.4%.
On to `Cc1nnc(NC(=O)NC(C)Cn2cccn2)s1` (centres undefined), for which the INHIBITION is -21.9%.
On to `CN(CC(=O)N1CCCC1c1cnn(C)c1)Cc1ccccc1` (centres undefined), for which the INHIBITION is -25.8%.
With `CN(C)[C@H]1CN(C(=O)c2ccc3sc4c(c3c2)CCNC4=O)C[C@@H]1O`, the INHIBITION came to -26%.
On to `Cc1cnc(N2CC[C@@H](N3CCOCC3)[C@@H]2Cc2ccncc2)nc1`, for which the INHIBITION is on record as 33.4%.
Next, `Cc1cc(C)c(CNC(=O)N2CCOC(c3ccccc3)C2)c(=O)[nH]1` (centres undefined): 31.9%; `Cc1csc(CCNCc2cnc3c(c2)c(C)nn3C)n1`: -14.8%.
Turning to `Cc1ccsc1-c1nnc(C2CCN(Cc3ccc(F)cc3)CC2)o1`, the INHIBITION is 68.2%.
Next, `O=C1CC(c2cccc(Cl)c2)c2snc(C(=O)O)c2N1` (centres undefined): 55.7%; `O=C(NC1CCCCC1)N1CCCC1c1nnc2n1CCNC2` (centres undefined): 32.5%; `CCOCc1ccc(CNc2cncc(-n3cccn3)n2)cc1`: 80.6%.
On to `CC(C)c1nnsc1CNC(=O)C1CCN(C(=O)C2CC2)CC1`, for which the INHIBITION is reported as 14.9%.
As to `Cc1nn(C)c(C)c1C1CCCN1C(=O)Cc1cn2ccsc2n1` (centres undefined), the INHIBITION was determined as 21.1%.
Regarding `Cc1ccc(C(=O)N(Cc2cccc(F)c2)C2CC2)c(=O)[nH]1`, the INHIBITION is -30.7%.
As to `CC(=O)c1ccc(C(=O)N2C[C@H]3CC[C@@H](C2)N(CC2CCC2)C3)s1`, the INHIBITION was found to be -92.2%.

Values taken from ChEMBL document CHEMBL4513216, “Probing the Open Global Health Chemical Diversity Library for Multistage-Active Starting Points for Next-Generation Antimalarials” (ACS Infect Dis, 2020).
